# About 27,000 (9.3%) of roughly 290,000 compounds were called active. Many of the other results were omitted from the sample, so actives are more common in it than they were. A number with no mark means an inactive call. Cut-off read from the data, not from the text of the source: active = inhibition mostly above about 28% (no sharp cut-off); inactive = mostly below about 43%.
# Assay: A qHTS for Small Molecule Inhibitors of Shiga Toxin; note: 0% is about no effect
# Conditions: Vero cells, Shiga toxin protein synthesis inhibition reporter; at 38.7 µM, hits give high values
row,SMILES,inhibition
1,Cc1ccc(N/C=C/C(=O)c2ccccc2)cc1C,17.5%
2,CC(C)(C)n1ncc2c(=O)n(Cc3ccc(Cl)cc3)cnc21,33.8%
3,Cc1ccc(SCC(=O)c2sc(-c3ccccc3)nc2C)cc1,-2.76%
4,CC(C)[C@@H](C(=O)O)N(Cc1cccc(CN([C@H](C(=O)O)C(C)C)S(C)(=O)=O)c1)S(C)(=O)=O,-4.11%
5,Cc1[nH]n(C(N)=S)c(=O)c1N=Nc1ccc(Cl)cc1Cl,44.3% (active)
6,COc1ccc(C2CC(c3ccccc3)=NN2C(=O)CSc2nccc(=O)[nH]2)cc1 (stereo not given),50.8% (active)
7,COC(CNC(=O)c1ccc2c(c1)ncn2-c1cc(C)cc(C)c1)OC,4.27%
8,COc1ccccc1N1CCN(C(=O)CSc2nnc(-c3ccoc3C)o2)CC1,31.6%
9,c1csc(-c2cn3c(n2)SCC3)c1,16.5%
10,CC1CN(CC(=O)NC(C)c2ccccc2)CC(C)O1 (stereo not given),-5.21%
11,O=c1[nH]c(/C=C\c2cccc(C(F)(F)F)c2)nc(O)c1[N+](=O)[O-],-8.88%
12,CN1CCN(C(=O)CCc2nc(-c3ccc(Cl)cc3)no2)CC1,42.8%
13,Oc1ccc(Br)cc1C=Nc1ccc2[nH]ncc2c1,-11.4%
14,O=C(Nc1nncs1)c1ccccc1NS(=O)(=O)c1cccs1,-4.57%
15,Cn1c(CNC(=O)c2ccco2)nnc1SCC(=O)N1CCN(c2ccccc2)CC1,4.34%
16,c1csc(-c2nc(-c3ccncc3)no2)c1,58.2% (active)
17,CC1CCN(CCCn2c(SCC(=O)NC3CCCC3)nc3ccccc3c2=O)CC1,17.3%
18,Cc1ccccc1NC(=S)NNC(=O)c1cccc(Br)c1,48.8%
19,Cc1cc(SCC(=O)c2ccccc2)nc(SCC(=O)c2ccccc2)n1,51.3%
20,O=C(Nc1nc2c(F)cc(F)cc2s1)C1COc2ccccc2O1 (stereo not given),71.8% (active)
21,COC(=O)C(C)Oc1ccc2c(c1)O/C(=C\c1cccc(Br)c1)C2=O (stereo not given),-4.67%
22,CCc1cccc(NC(=O)CCNS(=O)(=O)c2cccc3nonc23)c1,-3.23%
23,COC(=O)c1sccc1NC(=S)Nc1ccc(C)cc1,39.9% (active)
24,Cc1ccc(C(=O)NC(=S)NCc2cccnc2)cc1,56% (active)
25,O=C(N/N=C/c1cccc([N+](=O)[O-])c1)c1ccncc1,22.3%
26,COc1ccc(-c2c(-c3ccc(OC)cc3O)nc(C)nc2C(F)(F)F)cc1,2.92%
27,COc1cccc(-c2nc(CS(=O)(=O)CC(=O)NCCc3ccc(OC)c(OC)c3)c(C)o2)c1,-8.6%
28,COc1ccccc1N1CCN(S(=O)(=O)CCNC(=O)c2ccc(OC(C)C)cc2)CC1,-4.39%
29,COc1ccc(OC)c(NC(=O)CSc2nc(-c3ccccc3)cc(=O)[nH]2)c1,-4.35%
30,Brc1ccc(-c2noc(-c3ccccc3)n2)o1,139% (active)
